Assay results reported in PubChem BioAssay AID1445 (SRMLSC, 2008).
The campaign covered roughly 220,000 compounds. About 910 (0.41%) were called active. The sample holds actives, similar compounds and a random draw of the others, so the mix is not that of the screen.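 Rule for the calls: active = primary inhibition above the hit cutoff, then over 50% inhibition at one or more dose response concentrations (cut at about 23% in these data, passing the limit was not always enough); inconclusive = conflicting primary data, or primary hits not chosen for dose response; inactive = low primary inhibition, or under 50% at every dose.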 Potency and affinity values are given separately.

These molecules were tested against Aminopeptidase N (Plasmodium falciparum (isolate 3D7)) (UniProt O96935) (assay: P. falciparum M1AAP inhibitors, biochemical, fluorogenic H-Leu-NHMec substrate, 1536-well (AID 1445;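 note: plate controls were DMSO full reaction for no effect and no enzyme background for full effect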)). Details: recombinant M1AAP, H-Leu-NHMec fluorogenic kinetic assay; at 30 µM, stronger effect = higher value unless noted.
Sequence of Aminopeptidase N (Plasmodium falciparum (isolate 3D7)) (O96935 whole entry, looked up): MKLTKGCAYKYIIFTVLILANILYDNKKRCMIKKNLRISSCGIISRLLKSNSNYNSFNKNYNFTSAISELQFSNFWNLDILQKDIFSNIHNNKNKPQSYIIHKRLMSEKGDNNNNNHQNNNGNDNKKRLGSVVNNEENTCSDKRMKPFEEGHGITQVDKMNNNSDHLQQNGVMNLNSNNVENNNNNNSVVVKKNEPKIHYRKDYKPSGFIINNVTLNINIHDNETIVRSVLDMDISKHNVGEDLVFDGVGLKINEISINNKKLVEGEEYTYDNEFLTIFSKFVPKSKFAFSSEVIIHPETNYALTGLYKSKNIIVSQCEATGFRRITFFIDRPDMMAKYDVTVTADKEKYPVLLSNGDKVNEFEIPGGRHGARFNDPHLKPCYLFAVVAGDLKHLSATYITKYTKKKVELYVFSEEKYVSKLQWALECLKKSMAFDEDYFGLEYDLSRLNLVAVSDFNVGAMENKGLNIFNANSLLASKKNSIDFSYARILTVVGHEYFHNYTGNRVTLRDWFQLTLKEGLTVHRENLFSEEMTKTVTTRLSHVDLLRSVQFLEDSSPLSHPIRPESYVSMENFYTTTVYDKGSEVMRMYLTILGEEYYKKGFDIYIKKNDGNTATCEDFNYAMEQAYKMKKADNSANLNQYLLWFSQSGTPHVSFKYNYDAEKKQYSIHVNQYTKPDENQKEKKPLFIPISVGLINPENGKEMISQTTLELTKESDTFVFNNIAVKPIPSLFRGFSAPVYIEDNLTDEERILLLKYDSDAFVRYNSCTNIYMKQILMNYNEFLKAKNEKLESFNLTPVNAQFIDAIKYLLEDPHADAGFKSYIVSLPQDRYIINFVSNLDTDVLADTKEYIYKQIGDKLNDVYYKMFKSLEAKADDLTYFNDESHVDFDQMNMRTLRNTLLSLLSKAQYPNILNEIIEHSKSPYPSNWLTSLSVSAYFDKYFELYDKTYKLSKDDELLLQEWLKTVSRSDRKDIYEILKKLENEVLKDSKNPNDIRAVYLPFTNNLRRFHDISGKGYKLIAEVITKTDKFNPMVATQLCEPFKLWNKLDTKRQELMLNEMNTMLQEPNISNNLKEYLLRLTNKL

inhibition, active:
O=C(NCc1ccc2c(c1)OCO2)C1CCCN(S(=O)(=O)c2cccs2)C1 (centres undefined) 24.9%
Cc1cccc(C)c1OCC(=O)NCc1nnc(SCC(=O)NC2CCCCC2C)n1C (centres undefined) 24.1%

inhibition, inactive:
Cc1cc(NC(=O)CSCC(=O)N(c2ccc(F)cc2)C(C(=O)NC2CCCCC2)c2ccc(O)c(O)c2)no1 (centres undefined) 8.19%
O=C(Nc1cc(S(=O)(=O)Nc2ccc(Cl)cc2)ccc1O)c1ccc(S(=O)(=O)N2CCCCCC2)cc1 0.01%
COc1ccc(S(=O)(=O)N(NC2=NS(=O)(=O)c3ccccc32)C(=O)C(C)C)cc1 9.06%
O=C(Nc1ccc(S(=O)(=O)NCc2ccco2)cc1)c1ccncc1 6.85%
O=C(Nc1ccc(Cl)c(Cl)c1)C1CC(=O)N(c2ccc(Br)cc2)C1 (centres undefined) -1.64%
CS(=O)(=O)c1ccc2nnn(OCC(=O)Nc3ccc(Br)cc3Br)c2c1 1.15%
CC(C)Cn1c(CN2C(=O)c3ccccc3C2=O)nc2ccccc2c1=O -3.16%
O=C(O)CCC(=O)OC1CC2CCC1C2 (centres undefined) -3.14%
CCOCCc1nnc(NC(=O)Cc2ccccc2)s1 7.8%
COc1cc(NS(=O)(=O)c2ccc(NC(=S)NC(=O)C(C)(C)C)cc2)nc(OC)n1 4.8%
O=C(Cc1csc(-c2ccccc2)n1)NCc1ccccc1F 2.51%
CN(C(=O)c1cc2n(n1)C(C(F)(F)F)CC(c1ccco1)N2)c1ccccc1 (centres undefined) 2.19%
COc1c(C)cc(C(=O)C2CCCN(C(=O)c3cccc(F)c3)C2)cc1C (centres undefined) 0.9%
CCCCOC(=O)Nc1nnc(CCOCC)s1 2.38%
COc1ccc(C2C(C(=O)OCC(=O)N3CCCCC3)CCC(=O)N2c2ccc(OC)cc2)cc1 (centres undefined) 0.13%
CC(C)CN(CCOc1cccc(N2C(=O)C3=C(CCCC3)C2=O)c1)CC(C)C 3.32%
CCc1nc(NCc2ccco2)c2oc3ccccc3c2n1 2.95%
CSc1ccc(S(=O)(=O)NC(C)c2ccccc2)cc1 (centres undefined) -2.61%
Cc1ccc(NC(=O)c2ccccc2NS(=O)(=O)c2ccc(F)cc2)cc1S(=O)(=O)N1CCCCC1 14.4%
Cc1cc2cc(CCNC(=O)c3ccc(S(=O)(=O)N4CCOCC4)cc3)c(=O)[nH]c2cc1C 0.05%
COc1cccc2c1OC1(C)CC2NC(=O)N1Cc1ccccc1 (centres undefined) 1.39%
CC1C(c2ccccc2)N(C)C(c2ccccc2)CC1(O)c1ccccc1 (centres undefined) 16.7%
CCSc1nnc(-c2cc3c(s2)-c2ccccc2CC3)o1 19.1%
Cc1ccc(C)c2[nH]c(=O)c(CN(Cc3ccco3)S(=O)(=O)c3ccc4c(c3)OCCO4)cc12 11.6%
O=S(=O)(c1ccc(Cl)cc1)N(CCCN1CCOCC1)Cc1cccs1 2.6%
Cc1ccc(CSC2=Nc3ccccc3C3=NC(CCC(=O)NCc4ccco4)C(=O)N23)cc1 (centres undefined) 14.5%
Cc1ccc(NC(=S)NC(=O)/C=C/c2ccco2)c(O)c1 10.8%
O=S(=O)(c1ccc(F)cc1)N1CCN=C1SCc1cccnc1 0.03%
O=C(NNC(=O)c1ccccc1O)c1ccco1 5.04%
O=S(=O)(Nc1ncnc2sc3c(c12)CCC3)c1cc(F)ccc1F 11.3%
O=c1oc2c(CN3CCOCC3)c(O)ccc2c2ccccc12 3.91%
C/C=C/C(=O)N1CC2(CC(c3cccc(NC(=O)CC(c4ccccc4)c4ccccc4)c3)=NO2)C[C@H]1C(N)=O (some centres undefined) 12.4%
COC(=O)c1ccc(/C=C2\N=C(SC)SC2=O)cc1 6.81%
Cc1ccc(N2CC(C(=O)Nc3cccnc3)CC2=O)cc1 (centres undefined) -4.99%
CC(C)CN(C(=O)COC(=O)c1ccccc1Sc1ccccc1C#N)C1CCS(=O)(=O)C1 (centres undefined) -1.64%
COc1ccc(-c2ccc(N(C)C)cc2)cc1[C@H]1[C@H]2C=CC[C@@H](C)[C@@H]2C(=O)N1Cc1ccccc1 0.52%
Cc1ccccc1Cn1nnc2c1C(=O)c1ccccc1C2=O -4.07%
COc1cc(/C=C(\C#N)c2nc3ccc(C)cc3[nH]2)c([N+](=O)[O-])cc1OC 14.8%
Cc1ccc2nc(NC(=O)CSc3nncc(=O)n3N)sc2c1 -3.78%
CCO/C=C1/C(=O)N(c2ccc(OC)cc2)C(=O)c2ccccc21 4.8%
O=C(c1cccc([N+](=O)[O-])c1)N1CCN(Cc2ccc3c(c2)OCO3)CC1 0.06%
CCOc1cc(/C=N/NC(=O)c2ccc(-c3csc(Nc4ccc(C)cc4)n3)cc2)ccc1OCC(=O)O 14.3%
CCn1c(NC(=O)c2ccccc2)c(-c2cccs2)c(=O)c2ccccc21 7.57%
O=C(NCCc1ccccc1)c1ccncc1 -0.47%
Cc1cc(C)c(S(=O)(=O)N2CCN(C)CC2)c(C)c1 4.18%
CCN1C(=S)SC(=O)C1=C1C=C(C)N(Cc2ccco2)C(C)=C1 12.6%
O=C(Nc1nnc(SCc2ccccc2)s1)c1cccs1 -2.48%
CN1C(=O)/C(=C/c2coc3ccc(O)cc3c2=O)SC1=S -2.96%
C=CCn1c(N)cc(=O)nc1SC(C)C(=O)Nc1cccc2ccccc12 (centres undefined) 14%
CCOC(=O)C1=C(CN2CCSCC2)NC(=O)NC1c1ccc2c(c1)OCO2 (centres undefined) -5.96%
CCSc1nnc2c(n1)OC1(CCCC1)Nc1ccccc1-2 12.5%
CC(Cc1cccs1)NC(=S)Nc1ccc(Cl)c(Cl)c1 (centres undefined) -3.88%
CS(=O)(=O)NCc1ccc(C(=O)O)cc1 9.65%
COc1cc(O)c(C(CCN2CCCC(C)C2)c2ccc(N(C)C)cc2)c(OC)c1 (centres undefined) 12.5%
CCc1nc(NCCN)c(C#N)c2c1CSC(C)(C)C2 -0.7%
Cc1noc(NS(=O)(=O)c2ccc(NC(=O)CCN3C(=O)c4ccccc4C3=O)cc2)c1C 12.8%
CCOC(=O)N1CCN(C(=O)c2ccc3c(c2)ncn3C2CCCC2)CC1 2.32%
Cc1oc2c(CN3CCOCC3)c(O)ccc2c(=O)c1-c1ccc(Cl)cc1 7.87%
Cc1ccc(NCN2C(=O)C3CC=CCC3C2=O)cc1 (centres undefined) 2.04%
Cc1ccc(-c2nnc(SCC(=O)Nc3ccc4c(c3)oc3ccccc34)n2C)c(Cl)c1 3.17%
CSCCC(C(=O)Nc1ccc2c(c1)OCO2)N1C(=O)c2ccccc2C1=O (centres undefined) 4.81%
CC(=O)Nc1ccc2nc(NC(=O)c3cccs3)sc2c1 4.98%
